Experimental findings from PubChem BioAssay (NCI) are described below.

Test systems include HCT-15 colon; HT29 colon; SNB-75 CNS; SNB-19 CNS; U251 CNS; PC-3 prostate; SK-MEL-5 melanoma; UACC-62 melanoma; LOX IMVI melanoma; SK-MEL-28 melanoma.
Assay in all cases: NCI-60 one-dose screen, 48 h (100 = growth as untreated, 0 = no growth, -100 = all killed)
Conditions in all cases: 10 µM unless noted

This is part of a sample that, as a whole, favours compounds with a hit. Of some 83,000 tested, about 20% had one in any assay.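 The test compound was applied at a single concentration to cells in 96-well plates for 48 hours, and percent growth was recorded.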 Values without a mark were called inactive. Active and inactive are the calls of the source. Rule for the calls: active = growth percent below 10; inactive = the rest.

For `NCCCNc1nc2ccc(Cl)cc2c2c(=O)c3cc(F)ccc3sc12`, the growth was 47.9% in the experiment with HCT-15 colon; -12.1% (active) in the experiment on HT29 colon; 54.2% in the experiment with SNB-75 CNS; 77.1% with SNB-19 CNS; 38.1% in the experiment on U251 CNS; 58.2% in the experiment with PC-3 prostate. Also, the growth with SK-MEL-5 melanoma was 94.3%; in the experiment with UACC-62 melanoma, 97.4%; in the experiment with LOX IMVI melanoma, -62.3% (active); with SK-MEL-28 melanoma, 103%.
As for `CSc1ccc2c(c1)c(CCN)c(C)n2Cc1ccc(Cl)c(Cl)c1`, the growth in the experiment with HCT-15 colon was -91.3% (active); with HT29 colon, -82.9% (active); in the experiment with SNB-75 CNS, -84.3% (active); in the experiment with SNB-19 CNS, -75% (active); in the experiment on U251 CNS it was -87.3% (active); in the experiment with PC-3 prostate, -90% (active). Moreover, the growth with SK-MEL-5 melanoma is -95.1% (active); in the experiment with UACC-62 melanoma, -89.6% (active); in the experiment with LOX IMVI melanoma, -89.7% (active); in the experiment with SK-MEL-28 melanoma it was -65.6% (active).
`Cc1cccc(OCC(O)CN2CCN(c3ccc(Cl)cc3)CC2)c1` (stereo not given): the growth in the experiment on HCT-15 colon was 117%; in the experiment on HT29 colon it was 104%; with SNB-75 CNS, 95.1%; in the experiment on SNB-19 CNS, 99.8%; in the experiment on U251 CNS, 104%; with PC-3 prostate, 86.5%. Further, the growth is 100% in the experiment with SK-MEL-5 melanoma, 94.2% in the experiment with UACC-62 melanoma, 96.8% in the experiment with LOX IMVI melanoma and 100% in the experiment with SK-MEL-28 melanoma.
For `CN(C)CCNc1nc2ccccc2c2c(=O)c3cc(F)ccc3sc12`, the growth is 22.7% with HCT-15 colon; -3.23% (active) with HT29 colon; 54.9% in the experiment with SNB-75 CNS; 55.4% with SNB-19 CNS; 41.4% in the experiment with U251 CNS; 40.4% in the experiment on PC-3 prostate. Besides, the growth with SK-MEL-5 melanoma is 83.5%; in the experiment with UACC-62 melanoma, 53.4%; with LOX IMVI melanoma, -64.3% (active); in the experiment on SK-MEL-28 melanoma, 55.6%.
As to `CCOC(=O)c1cn2ncnc(Oc3ccc(NC(=O)NCCN(CC)CC)c(Cl)c3)c2c1C`, the growth is 3.71% (active) with HCT-15 colon; 5.37% (active) with HT29 colon; 89.1% with SNB-75 CNS; 83.2% with SNB-19 CNS; 65.2% with U251 CNS; 66.1% in the experiment on PC-3 prostate. Besides, the growth is 46.6% in the experiment with SK-MEL-5 melanoma, -8.89% (active) with UACC-62 melanoma, -32.7% (active) in the experiment with LOX IMVI melanoma and -77.4% (active) in the experiment with SK-MEL-28 melanoma.
As to `COc1cc2cc(Oc3ccc(NC(=O)Nc4ccc(Cl)c(C(F)(F)F)c4)cc3)c(C)nc2cc1OCCN1CCOCC1`, the growth with HCT-15 colon was 13.7%; in the experiment with HT29 colon it was 12%; in the experiment on SNB-75 CNS, 53.3%; with SNB-19 CNS, 24.4%; in the experiment with U251 CNS, 14.8%; in the experiment with PC-3 prostate it was 13%. Besides, the growth with SK-MEL-5 melanoma was -34.7% (active); in the experiment with UACC-62 melanoma it was 29.9%; in the experiment with LOX IMVI melanoma, 9.99% (active); in the experiment with SK-MEL-28 melanoma it was 42.9%.
In the case of `CCCSc1nc2ccc(C)cc2cc1/C=[N+](\[O-])c1ccccc1`, the growth in the experiment with HCT-15 colon was 11.5%; with HT29 colon, 10% (active); in the experiment with SNB-75 CNS, 21.4%; in the experiment with SNB-19 CNS, 37.2%; with U251 CNS, 12.8%; in the experiment with PC-3 prostate it was 23.1%. The growth in the experiment on SK-MEL-5 melanoma is 27.6%; in the experiment on UACC-62 melanoma, 31.3%; with LOX IMVI melanoma it was 19%; in the experiment on SK-MEL-28 melanoma, 48.3%.
With `COc1cccc(-c2nc(-c3ccc(NC(=O)OC(C)C)cc3)[nH]c2-c2ccnc(Br)c2)c1`, the growth was 4.09% (active) with HCT-15 colon; 18.3% with HT29 colon; 23.6% in the experiment with SNB-75 CNS; 40.3% in the experiment with SNB-19 CNS; 32.7% with U251 CNS; 17.5% in the experiment on PC-3 prostate. Further, the growth in the experiment with SK-MEL-5 melanoma was 21.9%; with UACC-62 melanoma it was 9.86% (active); in the experiment with LOX IMVI melanoma, 2.73% (active); in the experiment on SK-MEL-28 melanoma, 37.7%.
For `O=C1NC(=O)C(c2ccccc2)(c2ccccc2)N1Cc1cn(-c2c3ccccc3nc3ccccc23)nn1`, the growth in the experiment on HCT-15 colon is 59.9%; with HT29 colon, 85.3%; in the experiment on SNB-75 CNS, 85.1%; in the experiment with SNB-19 CNS, 89.4%; in the experiment on U251 CNS, 91.2%; in the experiment with PC-3 prostate, 78%. Further, the growth in the experiment on SK-MEL-5 melanoma was 82.2%; in the experiment with UACC-62 melanoma, 72.4%; in the experiment with LOX IMVI melanoma, 78.2%; in the experiment on SK-MEL-28 melanoma, 103%.
With `COc1c(C2CC(=O)Nc3c2c(C)nn3-c2nc3ccccc3[nH]2)cc2c(c1OC)OCO2` (stereo not given), the growth was 37.2% with HCT-15 colon; 20.5% with HT29 colon; 44.2% in the experiment with SNB-75 CNS; 49.6% in the experiment with SNB-19 CNS; 31.5% in the experiment on U251 CNS; 48.4% in the experiment with PC-3 prostate. In addition, the growth with SK-MEL-5 melanoma was 31.9%; with UACC-62 melanoma, 55.2%; in the experiment with LOX IMVI melanoma, 46.7%; in the experiment with SK-MEL-28 melanoma it was 44.2%.
Consider `O=C1CSC(c2c(Cl)cccc2Cl)N1c1nc(Cl)cc(=O)[nH]1` (stereo not given), for which the growth in the experiment on HCT-15 colon is 123%; with HT29 colon, 111%; in the experiment with SNB-75 CNS it was 113%; in the experiment on SNB-19 CNS it was 103%; with U251 CNS, 112%; in the experiment on PC-3 prostate, 73.1%. Moreover, the growth is 97% with SK-MEL-5 melanoma, 102% with UACC-62 melanoma, 104% in the experiment on LOX IMVI melanoma and 115% in the experiment on SK-MEL-28 melanoma.
Turning to `COc1ccc(-c2[nH]ncc2-c2cc3c(c(OC)c2)OCC(=O)N3)cc1`, the growth is 23.7% in the experiment on HCT-15 colon; 37.2% in the experiment on HT29 colon; -20.2% (active) in the experiment on SNB-75 CNS; 24.7% in the experiment with SNB-19 CNS; 11.3% in the experiment on U251 CNS; 17.6% in the experiment on PC-3 prostate. In addition, the growth was 11.9% in the experiment on SK-MEL-5 melanoma, 25.3% in the experiment on UACC-62 melanoma, 41.7% in the experiment with LOX IMVI melanoma and 57.6% in the experiment on SK-MEL-28 melanoma.
Consider `Cc1c(C(=O)N[C@@H](Cc2ccccc2)C(=O)C(=O)NCc2ccc(F)cc2)[nH]c2ccccc2c1=O`, for which the growth in the experiment on HCT-15 colon was 96.2%; in the experiment with HT29 colon, 101%; in the experiment with SNB-75 CNS it was 88.5%; with SNB-19 CNS, 96.9%; with U251 CNS, 101%; with PC-3 prostate, 86.5%. Besides, the growth in the experiment on SK-MEL-5 melanoma is 98.7%; in the experiment on UACC-62 melanoma, 91.7%; in the experiment on LOX IMVI melanoma, 99.9%; in the experiment on SK-MEL-28 melanoma, 100%.
In the case of `NCCNc1nc2ccccc2c2c(=O)c3cccc(F)c3sc12`, the growth in the experiment on HCT-15 colon is 36.5%; in the experiment with HT29 colon it was 16.4%; in the experiment with SNB-75 CNS it was 88%; in the experiment on SNB-19 CNS, 56.8%; in the experiment with U251 CNS, 43.9%; with PC-3 prostate, 62.9%. Further, the growth was 88.2% in the experiment on SK-MEL-5 melanoma, 95.9% with UACC-62 melanoma, 46.6% in the experiment with LOX IMVI melanoma and 106% in the experiment with SK-MEL-28 melanoma.
For the molecule `COc1cc2cc(Oc3ccc(NC(=O)Nc4ccc(Cl)c(Cl)c4)cc3)c(C)nc2cc1OCCN1CCOCC1`, the growth is 88.9% in the experiment on HCT-15 colon; 90.1% in the experiment with HT29 colon; 92.9% in the experiment with SNB-75 CNS; 90.5% in the experiment on SNB-19 CNS; 96.6% in the experiment on U251 CNS; 76.7% in the experiment with PC-3 prostate. Further, the growth with SK-MEL-5 melanoma is 50.8%; in the experiment on UACC-62 melanoma, 77.8%; with LOX IMVI melanoma it was 93.5%; with SK-MEL-28 melanoma, 101%.
Consider `N/C(=N\c1nc2ccccc2s1)NC(=O)Nc1cccc2ccccc12`, for which the growth is 18.9% in the experiment on HCT-15 colon; 6.2% (active) in the experiment on HT29 colon; 5.83% (active) in the experiment on SNB-75 CNS; 34.8% in the experiment on SNB-19 CNS; 14.4% in the experiment on U251 CNS; 23.5% in the experiment with PC-3 prostate. Besides, the growth is 14% with SK-MEL-5 melanoma, 29.2% in the experiment on UACC-62 melanoma, 41.5% in the experiment with LOX IMVI melanoma and 65.3% with SK-MEL-28 melanoma.
For the molecule `CC/C=C\C[C@@H]1C/C=C2/C(=O)C=C[C@H]2C/C=C\CCCC(=O)O1`, the growth was -43.5% (active) with HCT-15 colon; -72.4% (active) in the experiment with HT29 colon; 32.2% with SNB-75 CNS; -31.4% (active) with SNB-19 CNS; -94.2% (active) in the experiment with U251 CNS; -37.6% (active) with PC-3 prostate. In addition, the growth in the experiment with SK-MEL-5 melanoma is -89.3% (active); in the experiment on UACC-62 melanoma, -61.1% (active); in the experiment on LOX IMVI melanoma, -77.1% (active); in the experiment on SK-MEL-28 melanoma it was -75.6% (active).
As for `COc1cc(CCCO)c(OC)c(OC)c1OC`, the growth is 110% in the experiment on HCT-15 colon; 108% with HT29 colon; 86.9% in the experiment on SNB-75 CNS; 96.1% with SNB-19 CNS; 101% with U251 CNS; 106% in the experiment on PC-3 prostate. In addition, the growth in the experiment on SK-MEL-5 melanoma was 109%; with UACC-62 melanoma it was 94.8%; in the experiment on LOX IMVI melanoma, 98.1%; with SK-MEL-28 melanoma, 109%.
Consider `COc1cc(C(=O)c2cc(C)c3[nH]c4ccc(C)cc4c3c2C)cc(OC)c1OC`, for which the growth is 8.81% (active) with HCT-15 colon; 10.6% with HT29 colon; 39.7% in the experiment on SNB-75 CNS; 52.2% in the experiment with SNB-19 CNS; 19.2% in the experiment on U251 CNS; 23.4% in the experiment with PC-3 prostate. Moreover, the growth with SK-MEL-5 melanoma is -42.3% (active); in the experiment with UACC-62 melanoma it was 62.7%; with LOX IMVI melanoma, 10.9%; with SK-MEL-28 melanoma, 57.1%.
For `COc1cc(C(=O)/C=C/c2sc(Cl)nc2Cl)cc(OC)c1OC`, the growth was -57.2% (active) in the experiment with HCT-15 colon; 25.1% in the experiment with HT29 colon; 73.1% in the experiment on SNB-75 CNS; 77.6% with SNB-19 CNS; 6.7% (active) in the experiment with U251 CNS; 50.8% in the experiment with PC-3 prostate. Besides, the growth in the experiment on SK-MEL-5 melanoma is 88.7%; in the experiment on UACC-62 melanoma it was 85.1%; with LOX IMVI melanoma, -86.5% (active); with SK-MEL-28 melanoma, 18.5%.
